Source: PubChem BioAssay (NCATS)
Records with an inconclusive call do not appear. Entries that show only a call come without a potency. Calls of active or inactive are those of the source. The call rests on the fitted dose curve; in most records, active means well fitted cell-killing curve with a large enough effect; inconclusive means small, poorly fitted or top-dose-only effect; inactive means no such curve, though single readings can be large or run the other way.

Tests used:
[1] = qHTS of pediatric cancer cell lines to identify multiple opportunities for drug repurposing: Primary screen for Rh30 cells (AID 1347107); further: nearly all actives have a fitted effect of over 75% in size
Outline: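 Cells (500-1,000/well) rested 5 h, then received compounds for 48 h; metabolically active cells were measured by CellTiter-Glo luminescence. Final concentrations spanned up to 46 µM (MIPE, 11-point) or 0.59 nM-46 µM (NPC, 8-point) in primary screens, 11-point in follow-ups.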

[2] = qHTS of pediatric cancer cell lines to identify multiple opportunities for drug repurposing: Primary screen for Rh41 cells (AID 1347108); further: nearly all actives have a fitted effect of over 70% in size
Outline: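 Viability was measured as metabolically active cells after 48 hours of treatment, read by CellTiter-Glo luminescence. Compounds were tested at multiple final concentrations, giving concentration-response curves.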
Potency means the concentration at half of the fitted maximal effect.

SMILES	Potency [1]	Potency [2]
CN(C)CC/C=C1/c2ccccc2COc2ccc(CC(=O)O)cc21	inactive	inactive
COC1=CC(=O)C[C@@H](C)[C@]12Oc1c(Cl)c(OC)cc(OC)c1C2=O	inactive	
O=C(OCCOCCO)c1ccccc1Nc1cccc(C(F)(F)F)c1	inactive	inactive
Cc1cccn2c(=O)c(-c3nnn[nH]3)cnc12	inactive	inactive
Nc1ccc(C(=O)Nc2ccccc2N)cc1	inactive	
C[C@H](CCC(=O)O)[C@H]1CC[C@H]2[C@@H]3C(=O)C[C@@H]4CC(=O)CC[C@]4(C)[C@H]3CC(=O)[C@]12C	inactive	inactive
NC(=NCCCCCCN=C(N)/N=C(\N)Nc1ccc(Cl)cc1)/N=C(\N)Nc1ccc(Cl)cc1	inactive	
CC1(C)OC[C@@H](COC(=O)CCc2ccc(OC[C@@H](O)CNCCNC(=O)N3CCOCC3)cc2)O1	inactive	inactive
CCCCCCCCCCCCCCCC[N+](C)(C)CCN(Cc1ccc(OC)cc1)c1ncccn1	16.8 µM (active)	16.8 µM (active)
CN1CCC[C@@H]1c1cccnc1	inactive	inactive
COc1ccc(CN2CCN(C(c3ccc(F)cc3)c3ccc(F)cc3)CC2)c(OC)c1OC	inactive	
N[C@@H](CCC(=O)N[C@@H](CS)C(=O)NCC(=O)O)C(=O)O	inactive	inactive
Oc1c(I)cc(Cl)c2cccnc12	inactive	
CCOC(=O)[C@H](CCc1ccccc1)N[C@@H](C)C(=O)N1Cc2ccccc2C[C@H]1C(=O)O	inactive	
Oc1ccc(Cl)c2cccnc12	inactive	
CCOc1ccc(Cc2nccc3cc(OCC)c(OCC)cc23)cc1OCC	inactive	
O=C(OCC(O)CO)c1ccccc1Nc1ccnc2cc(Cl)ccc12 (stereo not drawn)	inactive	
C#C[C@]1(O)CC[C@H]2[C@@H]3CCC4=CC(=O)CC[C@@H]4[C@H]3CC[C@@]21C	inactive	inactive
CCCCCCCCCCOCC(O)CN (stereo not drawn)	inactive	
CC(Cc1ccccc1)(NC(=O)CN)c1ccccc1 (stereo not drawn)	inactive	inactive
CCCSS/C(CCO)=C(\C)N(C=O)Cc1cnc(C)nc1N	inactive	
COc1cccc(CCc2ccccc2OCC(CN(C)C)OC(=O)CCC(=O)O)c1 (stereo not drawn)	inactive	inactive
COc1cc2c(cc1OC)C(C(C(=O)N(CCc1ccc(OC)c(OC)c1OC)CCc1ccc(OC)c(OC)c1OC)c1ccccc1)=NCC2 (stereo not drawn)	inactive	

SMILES	Potency [1]	Potency [2]
COC(=O)C1=C(C)NC(C)=C(C(=O)O[C@@H]2CCCN(Cc3ccccc3)C2)[C@@H]1c1cccc([N+](=O)[O-])c1	inactive	
COc1cc(N)c(Cl)cc1C(=O)NC1CCN(CCCOc2ccc(F)cc2)CC1OC (stereo not drawn)	inactive	inactive
CN(C)CC/C=C1\c2ccccc2Sc2ccc(Cl)cc21	inactive	
CC(C)COC(=O)c1ccc(N)cc1	inactive	inactive
Cc1ccc(C(=O)C(C)CN2CCCCC2)cc1 (stereo not drawn)	inactive	inactive
CC(=O)N/N=C/c1ccc([N+](=O)[O-])o1	inactive	
O=C(O)CNC(=O)c1ccccc1	inactive	inactive
CN(C(=O)CN(CCO)CC(=O)N(C)C(C)(C)Cc1ccccc1)C(C)(C)Cc1ccccc1	inactive	inactive
CO/N=C1\CN(c2nc3c(cc2F)c(=O)c(C(=O)O)cn3C2CC2)CC1CN (stereo not drawn)	inactive	inactive
CCN(CC)CCOC(=O)C(c1ccccc1)C1CCCCC1 (stereo not drawn)	inactive	
CCOc1ccc(NC(=O)CC(C)O)cc1 (stereo not drawn)	inactive	inactive
CN1CCN(CCCN2c3ccccc3Sc3ccc(S(=O)(=O)N(C)C)cc32)CC1	inactive	inactive
CNC(=O)CN(CCN(CCN(CC(=O)[O-])CC(=O)NC)CC(=O)[O-])CC(=O)[O-].O.[Gd+3]	inactive	inactive
CCN(CC)CCNC(=O)COc1ccc(Cl)cc1	inactive	inactive
CCCCOc1ccc(C(=O)CCN2CCCCC2)cc1	inactive	
CC(=O)c1ccc2c(c1)N(CCCN1CCC(CCO)CC1)c1ccccc1S2	inactive	inactive
CC(=O)CC(c1ccc([N+](=O)[O-])cc1)c1c(O)c2ccccc2oc1=O (stereo not drawn)	inactive	inactive
COc1ccc(OC)c(C(O)CNC(=O)CN)c1 (stereo not drawn)	inactive	inactive
O=c1ccc2ccccc2o1	inactive	inactive
CC(C)NC[C@@H](O)COc1cccc2ccccc12	inactive	inactive
CCCCCC=CCC=CCCCCCCCC(=O)OCC	inactive	inactive
Cc1cccc(C)c1NC(=O)CN1CCN(CCCC(c2ccc(F)cc2)c2ccc(F)cc2)CC1	inactive	inactive
